The text below walks through data of ChEMBL document CHEMBL3433997, “St. Jude Leishmania screening dataset” (2016).

Type in all cases: functional
Experiment [1] has as its target Solute carrier family 2, facilitated glucose transporter member 1 (Homo sapiens) (UniProt P11166). The experiment in a line: ST_JUDE_LEISH: Cytotoxicity at 2uM final concentration against transgenic Leishmania Mexicana promastigotes LmGLUT1 that are glucose transport deficient and complemented with the human glucose transporter GLUT1. Activity is measured by DNA content using SYBR green in vitro.

Experiment [2] concerns the target Hexose transporter 1 (Plasmodium falciparum) (UniProt O97467). Description: ST_JUDE_LEISH: Cytotoxicity at 2uM final concentration against transgenic Leishmania Mexicana promastigotes LmPfHT that are glucose transport deficient and complemented with the Plasmodium falciparum hexose transporter. Activity is measured by DNA content using SYBR green in vitro.
The target of experiment [3] is Glucose transporter (Leishmania mexicana) (UniProt O61059). The experiment in a line: ST_JUDE_LEISH: Cytotoxicity at 2uM final concentration against transgenic Leishmania Mexicana promastigotes LmGT2 that are glucose transport deficient and complemented with the L. Mexicana glucose transporter 2. Activity is measured by DNA content using SYBR green in vitro.

Sequence of Solute carrier family 2, facilitated glucose transporter member 1 (Homo sapiens) (P11166 whole entry): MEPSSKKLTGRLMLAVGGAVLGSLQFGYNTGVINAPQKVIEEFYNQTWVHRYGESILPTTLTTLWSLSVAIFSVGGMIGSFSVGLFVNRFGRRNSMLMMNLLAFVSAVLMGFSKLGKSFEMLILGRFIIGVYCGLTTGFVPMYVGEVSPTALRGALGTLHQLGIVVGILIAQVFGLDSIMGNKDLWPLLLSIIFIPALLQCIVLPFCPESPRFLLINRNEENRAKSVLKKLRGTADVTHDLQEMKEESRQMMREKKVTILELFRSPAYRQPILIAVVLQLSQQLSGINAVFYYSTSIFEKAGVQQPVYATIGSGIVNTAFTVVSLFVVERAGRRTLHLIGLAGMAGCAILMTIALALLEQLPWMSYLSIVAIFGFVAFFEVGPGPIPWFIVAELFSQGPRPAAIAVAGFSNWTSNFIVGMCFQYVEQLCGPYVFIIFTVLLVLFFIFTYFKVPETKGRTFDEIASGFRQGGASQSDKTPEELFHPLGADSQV

What is called inhibition is the relative decrease from the control value, in per cent. For `OC(c1cc(C(F)(F)F)nc2c(F)cccc12)C1CCCCN1` (configuration not stated), the values for the inhibition in experiment [1], in experiment [2] and in experiment [3] were 0.27%, 1.52% and 1.48%, respectively.
On the same counts, the results for `Cn1cc(CN2CCCC(COC(c3ccc(F)cc3)c3ccc(F)cc3)C2)cn1` (configuration not stated) are 2.32%, 1.9% and 1.84%.
On the same counts, the results for `COc1cc(C(=O)Nc2cccc(-c3cn4cccc(C)c4n3)c2)cc(OC)c1OC` are 15.8%, 10.9% and 10.5%.
With `CCN1CCN(CCCNc2c3ccc(Cl)cc3nc3ccc(OC)cc23)CC1`, the inhibition amounted to 9.58% in experiment [1], 9.46% in experiment [2] and 8.38% in experiment [3].
On the same counts, the results for `CCN(C)C(=O)n1ncc2c3c(N)nc(N)nc3ccc21` are 3.44%, 4.56% and 2.18%.
In the same order, the values of `COc1cc(F)c2ncc(Cl)c(CCN3CCC(NCc4ccc5c(c4)NC(=O)CO5)CC3)c2c1` are 7.29%, 7.51% and 2.39%.
In the same order, the values of `CN(C)CCCNCc1ccc(-c2ccc(C(F)(F)F)cc2)cc1` are 5.63%, 4.5% and 4.81%.
As to `COc1c(C2CCN(CCCCNC(=O)c3noc(-c4ccc(C#N)cc4)n3)CC2)ccc2c1CCCC2`, the inhibition in experiment [1] is 2.99%; in experiment [2] it was 1.9%; in experiment [3], 2.85%.
In the same order, the values of `COc1ccc2c(=NN=Cc3ccccc3)cc(C)[nH]c2c1` are 12.1%, 11.5% and 8.31%.
Regarding `N=C(N)NN=Cc1c2ccccc2c(Cl)c2ccc(Cl)cc12`, the inhibition in experiment [1] was found to be 107%; in experiment [2] it was 106%; in experiment [3], 104%.
In the same order, the values of `COc1ccc(N2CCN(c3nc(Nc4ccc(NC(C)=O)cc4)nc(N4CCCC4)n3)CC2)cc1` are 0.68%, 1.16% and 5.96%.
In the same order, the values of `COc1cc2nc(Nc3ccc4c(cnn4Cc4ccccc4)c3)nc(Nc3ccc4c(cnn4Cc4ccccc4)c3)c2cc1OC` are 2.6%, 2.44% and 0.51%.
On the same counts, the results for `COc1ccc2nccc(N3CCC(SCCNCc4ccc5c(n4)NC(=O)CS5)C3)c2n1` (configuration not stated) are -1.38%, -0.72% and 0.51%.
On to `COc1ccc2ccc(F)c(CC(=O)N3CCOC(CNCc4cccc(-c5ccc(F)cc5)n4)C3)c2n1` (configuration not stated), for which the inhibition in experiment [1] is -1.79%; in experiment [2], 0.05%; in experiment [3], -0.12%.
On the same counts, the results for `Nc1ccn([C@@H]2O[C@H](COC(c3ccccc3)(c3ccccc3)c3ccccc3)[C@@H](O)[C@@H]2O)c(=O)n1` are 3.1%, 4.86% and 4.4%.
On the same counts, the results for `Cc1ccc(-c2nc3cc(NC(=O)c4ccc([N+](=O)[O-])o4)ccc3o2)cc1Cl` are 77%, 85.3% and 68.1%.
Take `c1ccc2c(NCCCCCCNc3ccnc4ccccc34)ccnc2c1`: the inhibition in experiment [1] is -2.25%; in experiment [2] it was -0.51%; in experiment [3] it was -2.32%.
On the same counts, the results for `O=C(NC1CCN(CCCOc2ccnc3cc(Cl)ccc23)C1)c1ccc(Br)cc1` (configuration not stated) are 9.74%, 7.84% and 7.14%.
In the same order, the values of `COc1ccc(CC2(c3ccc(F)cc3)N=C(N)N(CCCc3ccc(F)c(F)c3)C2=O)cc1` (configuration not stated) are 2.06%, 5.53% and 3.88%.
In the same order, the values of `COc1cc2nc(Nc3ccc(C)cc3)nc(Nc3ccc(C)cc3)c2cc1OC` are 100%, 101% and 98.1%.
Consider `CCCC(CNCc1cccc(OC(F)(F)F)c1)CNc1cc(=O)c2ccccc2[nH]1` (configuration not stated), for which the inhibition in experiment [1] came out at 3.23%; in experiment [2] it was 3.46%; in experiment [3], 2.94%.
On the same counts, the results for `CC(C)Sc1nc2c(c(=O)n1Cc1ccco1)C1(CCCC1)Cc1ccccc1-2` are 6.99%, 4.28% and 6.08%.
On the same counts, the results for `Cc1ccc2nc(C)cc(N/N=C/c3cccc([N+](=O)[O-])c3)c2c1` are 4.41%, 4.99% and 1.37%.
On the same counts, the results for `CCN1CCN(c2ccc(Nc3ccnc4ccc(Br)cc34)cc2)CC1` are 1.43%, 0.09% and -0.25%.
Regarding `O=C(/C=C/c1ccc(Cl)c(Cl)c1)NCCCCCCN1CCN(C(=O)Nc2ccc(Cl)c(Cl)c2)CC1`, the inhibition in experiment [1] was determined as 2.42%; in experiment [2], 2.46%; in experiment [3], 4.14%.
On the same counts, the results for `COc1ccc(NC(=O)C2c3ccccc3C(=O)N(C3CCCC3)C2c2cccs2)cc1OC` (configuration not stated) are 2.85%, 5.65% and 0.45%.
In the same order, the values of `Cc1ccnc2nc(C(=O)Nc3cc(C(F)(F)F)ccc3N3CCCCC3)nn12` are 1.48%, 2.09% and 1.77%.
For the compound `COc1ccccc1C1CCN(CCCCNC(=O)c2ccc(NC(=O)c3ccc(Cl)cc3)cc2)CC1`, the inhibition in experiment [1] was found to be 1.27%; in experiment [2], 3.41%; in experiment [3], 2.05%.
On the same counts, the results for `CN1CCCN(c2ccnc3cc4c(cc23)N(C(=O)c2ccc(C(F)(F)F)cc2)CC4)CC1` are 5.22%, 5.41% and 7.79%.
In the same order, the values of `Cc1nc2ccc3ccc(CNc4ccc(C#N)cc4)cc3c2c(=O)[nH]1` are 50.2%, 39.6% and 56%.
On the same counts, the results for `COc1cc(C(=O)N2CCN(C(C)C)CC2)ccc1CN(C)CCCN1CCN(c2cccc(Cl)c2Cl)CC1` are 0.76%, 0.33% and 0.31%.
As to `CCOc1ccc2c(=NN=Cc3cccc(OC)c3)cc(C)[nH]c2c1`, the figures for the inhibition in experiment [1], in experiment [2] and in experiment [3] were -0.74%, -0.19% and -0.12%, respectively.
`COc1ccc2nccc([C@@H](O)CN3CCC(NCc4cc5oc(=O)n(C)c5cc4F)CC3)c2c1`: the inhibition in experiment [1] amounted to 0.9%; in experiment [2], 0.07%; in experiment [3], 0.86%.
On to `Cc1cc(N2CCCC2)nc(Nc2ccc(NC(=O)c3ccco3)cc2)n1`, for which the inhibition was 0.47% in experiment [1], 3.07% in experiment [2] and -0.1% in experiment [3].
